Screen size: about 330,000 compounds; about 1,900 (0.58%) were called active. Not shown: some 4% with an inconclusive outcome. Not all results are given here. Measured potencies and affinities stand elsewhere. Values without a mark were called inactive. Rule as the data show it: inconclusive = inhibition above about 70% without an active follow-up result; inactive = below that.
Assay: M. tuberculosis growth inhibition, HTS (AID 449762);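 also: bacterial growth assessed after seven days of incubation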
Conditions: M. tuberculosis H37Rv growth inhibition, 7H9 media; at 25 µM; hits give high values

Going from `CCCC(=O)N1CCCC(c2nc(-c3cccc(OC)c3)no2)C1` (stereo not drawn) to `Cc1cccc(-c2noc(CCC(=O)Nc3ccc(C(N)=O)cc3)n2)c1`, the inhibition rises from -8.11% to 4.71%.

Compared with `O=C(c1ccc(Oc2ccc(C(F)(F)F)cn2)cc1)N1CCN(c2ccccc2)CC1`, `COc1ccc(N2CCN(C(=O)c3ccc(Oc4ccc(C(F)(F)F)cn4)cc3)CC2)cc1` is lower in inhibition: 46.7% for the first, 10.5% for the second.

Compared with `Cc1ccc(S(=O)(=O)N2CCCCC2)cc1NC(=O)COC(=O)c1ccccc1F`, `CCOC(=O)N1CCN(C(=O)c2cccc(S(=O)(=O)Nc3ccc(Br)cc3)c2)CC1` is higher in inhibition: -3.82% for the first, 8.88% for the second.

First: CCOc1ccc(NC(=O)CN(C)C(=O)c2c(-c3ccccc3Cl)noc2C)cc1OCC
Second: CCOC(=O)c1nn(-c2ccc(C)cc2)c(=O)cc1OCC(=O)Nc1ccc(OC)cc1
The inhibition of the first is lower: 1.46% for the first, 8.61% for the second.

Compared with `COc1ccccc1-n1cnnc1SCC(=O)Nc1cc(C)on1`, `Cc1cc(NC(=O)CSc2ccc(-c3ccccc3)nn2)no1` is lower in inhibition: -1.02% for the first, -8.31% for the second.

First: COC(=O)c1c(C(=O)OC)c2n(c1C)CCC2
Second: COc1c(C)cc(C(=O)C2CCCN(C(=O)c3cc(C)n(C)n3)C2)cc1C (stereo not drawn)
The inhibition of the first is lower: -2.13% for the first, 5.63% for the second.

First: Cc1cc(C)c2ccc(C(=O)O)nc2c1O
Second: Cc1cc(C)c2ccc(N)nc2c1O
The inhibition of the first is higher: -5.39% for the first, -11.8% for the second.

First: CCOc1ccc2[nH]cc(C(=O)N3CCN(CC)CC3)c(=O)c2c1
Second: Cc1ccc(C)c(S(=O)(=O)N2CCN(C(=O)CCc3c[nH]c4ccccc34)CC2)c1
The inhibition of the first is higher: 5.18% for the first, -3.94% for the second.

First: COc1ccc(-c2noc(CCCC(=O)Nc3ccc(C(N)=O)cc3)n2)cc1
Second: CCC(=O)Nc1ccc(NC(=O)c2ccc3ccccc3c2)cc1
The inhibition of the first is higher: -3.01% for the first, -4.7% for the second.

Going from `CSc1nsc(/C=C/Nc2ccc(F)cc2F)c1C#N` to `CSc1nsc(/C=C/Nc2ccc(C)cc2)c1C#N`, the inhibition rises from 7.19% to 18.6%.

Compared with `O=c1c2cnn(-c3ccccc3)c2ncn1Cc1cccc(Cl)c1`, `COc1c(Cl)cnn(-c2ccccc2)c1=O` is higher in inhibition: 0.84% for the first, 6.51% for the second.

Compared with `O=C(COc1ccccc1)Nc1ncccn1`, `NNC(=O)COc1cccc(Oc2ccccc2)c1` is higher in inhibition: -7.9% for the first, 7.98% for the second.

Compared with `Cc1ccc2c(c1)C1(OCCCO1)C(=O)N2CC#N`, `Cc1nc(CSc2ccc(Cl)cc2)cc(N2CCOCC2)n1` is higher in inhibition: -7.17% for the first, 0.76% for the second.

First: O=S(=O)(Cc1cc(N2CCOCC2)nc(-c2ccccn2)n1)c1ccccc1
Second: O=S1(=O)CCOC[C@H](c2ccccc2)N1Cc1ccccc1F
The inhibition of the first is higher: 5.9% for the first, 1.26% for the second.

First: CCOC(=O)c1c(NC(=O)/C=C\C(=O)O)sc(C)c1-c1ccccc1
Second: CCOC(=O)c1c(NC(=O)CCN2CCOCC2)sc(C)c1-c1ccccc1
The inhibition of the first is lower: -6.71% for the first, 3.54% for the second.

Going from `COc1cc(/C=N/c2oc(C)c(C)c2C#N)cc(Br)c1O` to `CNC(C)C#Cc1ccc2c(=O)c3cc(C)c(C)cc3oc2c1` (stereo not drawn), the inhibition falls from 12% to 1.51%.

First: COCCN(C(=O)COC(=O)CCC(=O)c1ccc(Cl)cc1)c1c(N)n(Cc2ccccc2)c(=O)[nH]c1=O
Second: CC(C)(C)OC(=O)C[C@@H]1C/C=C\C[C@@H](CC(=O)N(CCO)Cc2ccccc2)C(=O)NC[C@@H](c2ccccc2)OC1=O
The inhibition of the first is lower: -11.3% for the first, 4.78% for the second.

Compared with `Cc1csc(NC(=O)CSc2ccc(-c3ccccc3)nn2)n1`, `Cc1cc(NC(=O)c2cncc(Br)c2)ccc1NC(=O)c1cc2ccccc2o1` is higher in inhibition: 1.71% for the first, 6.1% for the second.

First: COCCNC(=O)c1noc2c1CCc1cc(OC)ccc1-2
Second: Cc1cccc2sc(NNC(=O)C3=COCCO3)nc12
The inhibition of the first is higher: 3.34% for the first, 2.71% for the second.

First: O=C(Nc1ccc(C(F)(F)F)cc1)c1ccc(NC(=O)C2CCCO2)cc1 (stereo not drawn)
Second: O=C(NCC1CCCO1)C1c2ccccc2Oc2ccccc21 (stereo not drawn)
The inhibition of the first is higher: -5.77% for the first, -7.07% for the second.

Compared with `CC(NCC(O)COc1ccc2ccccc2c1)c1ccccc1` (stereo not drawn), `CNC(C)C#Cc1ccc2c(=O)c3ccccc3oc2c1` (stereo not drawn) is higher in inhibition: 9.15% for the first, 30% for the second.

Compared with `COC(=O)C(C)n1nc(C)n(-c2ccc(C)cc2)c1=O` (stereo not drawn), `Cc1ccc(N(CC(=O)N2CCc3ccccc3C2)S(C)(=O)=O)cc1` is lower in inhibition: -0.27% for the first, -1.47% for the second.

Going from `CCCCN(C(=O)CC1CCCC1)c1c(N)n(CCCC)c(=O)[nH]c1=O` to `Cn1c(=O)cc(OCC(=O)NCCCN2CCN(c3cccc(Cl)c3)CC2)c2ccccc21`, the inhibition rises from -14.4% to 1.78%.

First: COc1cc(Cl)nn(-c2ccccc2)c1=O
Second: C=CCNc1nc(C(=O)OCC(=O)c2ccc(F)cc2)cs1
The inhibition of the first is lower: -13.2% for the first, -9.37% for the second.

Source: PubChem BioAssay AID449762 (Southern Research Specialized Biocontainment Screening …, 2010)
